# From PubChem BioAssay
# Some of the results follow. Active and inactive are the calls of the source.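 How the source made its calls, unless noted: active means inhibition reaching about 45% at 4 µM in either replicate (limit read from the data); inactive means the rest.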
# Columns and labels:
# [1] = PMA/ionomycin-induced NF-kB reporter inhibitors, Jurkat retest, confirmation, T-cell NF-kB inhibitor project, cell-based, luminescence, single concentration (AID 435020); conditions: Jurkat NF-kB luciferase, 16 h, at 4 µM, stronger effect = higher value;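 further: plate controls were PMA/ionomycin stimulated DMSO wells for no effect and unstimulated DMSO wells for full effect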
# [2] = molecular target: Protein Mdm4 (Homo sapiens) + E3 ubiquitin-protein ligase Mdm2 (Homo sapiens) (UniProt O15151+Q00987); experiment: retested Mdm2-MdmX interaction blockers, confirmation, cell-based, luminescence, single concentration, set 2 (AID 504601;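 active means mean inhibition of the luminescence signal across two replicates at or above 26 percent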); conditions: SaOS-2 split-luciferase Mdm2/MdmX complementation, at 8 µM, stronger effect = higher value
# Protein Mdm4 (Homo sapiens) + E3 ubiquitin-protein ligase Mdm2 (Homo sapiens), sequence (O15151 whole entry, looked up): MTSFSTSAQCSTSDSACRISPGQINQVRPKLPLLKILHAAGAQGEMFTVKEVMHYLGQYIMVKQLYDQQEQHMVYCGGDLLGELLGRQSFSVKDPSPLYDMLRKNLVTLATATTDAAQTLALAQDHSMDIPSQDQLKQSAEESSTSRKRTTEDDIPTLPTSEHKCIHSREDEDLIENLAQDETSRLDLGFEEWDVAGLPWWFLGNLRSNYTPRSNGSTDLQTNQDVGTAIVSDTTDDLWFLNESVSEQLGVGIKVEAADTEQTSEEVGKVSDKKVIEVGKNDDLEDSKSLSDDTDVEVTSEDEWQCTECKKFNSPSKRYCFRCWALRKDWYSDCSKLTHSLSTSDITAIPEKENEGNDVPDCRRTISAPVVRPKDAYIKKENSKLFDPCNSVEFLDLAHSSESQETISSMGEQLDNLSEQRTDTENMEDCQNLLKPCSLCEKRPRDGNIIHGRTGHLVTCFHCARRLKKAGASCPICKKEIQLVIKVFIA
# Protein Mdm4 (Homo sapiens) + E3 ubiquitin-protein ligase Mdm2 (Homo sapiens), sequence (Q00987 whole entry, looked up): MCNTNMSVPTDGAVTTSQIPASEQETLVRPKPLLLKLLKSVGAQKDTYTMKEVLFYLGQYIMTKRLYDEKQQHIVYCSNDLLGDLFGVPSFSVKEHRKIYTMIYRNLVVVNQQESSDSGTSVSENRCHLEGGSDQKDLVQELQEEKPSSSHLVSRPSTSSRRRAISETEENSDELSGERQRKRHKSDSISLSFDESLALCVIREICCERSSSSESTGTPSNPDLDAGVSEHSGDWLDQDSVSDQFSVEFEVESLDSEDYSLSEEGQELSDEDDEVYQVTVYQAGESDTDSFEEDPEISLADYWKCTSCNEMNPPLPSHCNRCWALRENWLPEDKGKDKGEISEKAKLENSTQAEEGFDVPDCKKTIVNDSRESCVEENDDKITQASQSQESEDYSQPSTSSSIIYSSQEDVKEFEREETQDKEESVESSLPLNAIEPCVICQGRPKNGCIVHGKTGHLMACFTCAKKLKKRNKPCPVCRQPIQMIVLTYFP
# [3] = HIF-2a reporter inhibitor retest, confirmation, luminescence, 786-0 RCC cells (AID 651580;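 active means mean inhibition across four replicates of at least 40 percent at the single tested concentration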); conditions: HIF-2a luciferase reporter luminescence, overnight, at 18.8 µM, stronger effect = higher value
# [4] = HIF-1a luciferase reporter signal reduction – MiaPaCa-2 cells, single concentration, counter-screen for HIF-2a inhibitor project, confirmation (AID 651589;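 active means mean inhibition of the reporter signal across four replicates at the single tested dose of 50% or more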); conditions: MiaPaCa-2 HIF-1a luciferase reporter, desferoxamine, overnight; at 18.8 µM; stronger effect = higher value
# [5] = inhibition of Brca1/Bard1 split-luciferase complementation, confirmation, counter-screen for Mdm2/MdmX interaction inhibitor project, luminescence, single concentration (AID 504668; call rule not given here); conditions: Brca1/Bard1 bimolecular luciferase complementation counterscreen, at 8 µM, stronger effect = higher value
# [6] = Peg3 promoter reporter inhibitors, retest, confirmation, cell-based, HeLa, luciferase reporter, single concentration (AID 602417;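 active means at 20 µM dose, 40% or more inhibition averaged across four replicates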); conditions: HeLa PEG-Prom luciferase reporter, luminescence, overnight; at 20 µM; stronger effect = higher value
# [7] = molecular target: Tumor necrosis factor receptor superfamily member 10B (Homo sapiens) (UniProt O14763); experiment: caspase-8 TRAIL sensitization, hit retest, confirmation, cell-based, NB7+caspase-8, with/without TRAIL, luminescence panel (AID 651596; in the data active means activity above about 50%); conditions: NB7 neuroblastoma + caspase-8, TRAIL sensitization, luminescence viability, with TRAIL, mean of runs, at 10 µM, stronger effect = higher value
# Tumor necrosis factor receptor superfamily member 10B (Homo sapiens), sequence (O14763 whole entry, looked up): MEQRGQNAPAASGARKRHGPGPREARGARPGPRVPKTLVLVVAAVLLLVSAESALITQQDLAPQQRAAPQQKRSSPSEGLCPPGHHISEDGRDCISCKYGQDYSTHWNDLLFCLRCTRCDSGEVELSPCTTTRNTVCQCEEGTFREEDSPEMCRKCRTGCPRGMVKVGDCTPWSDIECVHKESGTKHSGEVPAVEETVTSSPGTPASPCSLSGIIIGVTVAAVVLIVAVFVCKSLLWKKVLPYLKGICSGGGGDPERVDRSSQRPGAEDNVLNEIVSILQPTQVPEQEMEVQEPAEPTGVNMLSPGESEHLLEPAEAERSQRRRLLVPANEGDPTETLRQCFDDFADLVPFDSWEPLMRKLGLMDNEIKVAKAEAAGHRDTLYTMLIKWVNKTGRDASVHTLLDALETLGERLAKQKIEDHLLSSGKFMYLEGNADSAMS
# [8] = as above; conditions: NB7 neuroblastoma + caspase-8, without TRAIL, luminescence viability, without TRAIL, mean of runs, at 10 µM
# [9] = activators of apoptotic CHOP UPR arm, confirmation, cell-based, CHO-CHOP luciferase reporter, single concentration (AID 463112; in the data active means activation above about 33%;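 further: 0% = DMSO wells and 100% = tunicamycin 10 µg/mL wells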); conditions: CHO-CHOP cells, CHOP-luciferase reporter luminescence; at 10 µM; stronger effect = higher value; percent of tunicamycin response, DMSO as zero
# [10] = molecular target: COP9 signalosome complex subunit 5 (Homo sapiens) (UniProt Q92905); experiment: Csn5 deneddylation inhibitors, confirmation, biochemical, fluorescence polarization, single concentration, SCF-Nedd8OG substrate (AID 720654; in the data active means inhibition above about 50%;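 further: 0% = DMSO with enzyme and 100% = no enzyme wells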); conditions: Csn5 deneddylation of SCF-Nedd8OG, 90 min, at 16.6 µM, stronger effect = higher value
# COP9 signalosome complex subunit 5 (Homo sapiens), sequence (Q92905 whole entry, looked up, one chain of several): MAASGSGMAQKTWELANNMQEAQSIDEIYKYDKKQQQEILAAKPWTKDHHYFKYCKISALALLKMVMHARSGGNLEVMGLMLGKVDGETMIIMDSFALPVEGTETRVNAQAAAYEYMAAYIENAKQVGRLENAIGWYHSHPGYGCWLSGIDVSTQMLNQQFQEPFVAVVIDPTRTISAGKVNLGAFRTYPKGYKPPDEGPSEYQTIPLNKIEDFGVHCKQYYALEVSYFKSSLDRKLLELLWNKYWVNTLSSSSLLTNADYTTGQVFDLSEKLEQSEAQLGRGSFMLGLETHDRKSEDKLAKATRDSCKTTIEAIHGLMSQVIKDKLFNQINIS
# [11] = molecular target: 72 kDa type IV collagenase (Homo sapiens) (UniProt P08253); experiment: MMP-2 protease inhibition counter-screen, confirmation, counter-screen for CSN deneddylation inhibitor project, biochemical, fluorescence, single concentration (AID 720655;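 active means corrected plate-normalized z-score of 5 or more, or -5 or less, or inhibition of 15% or more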;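 further: plate controls were DMSO wells with enzyme for no effect and buffer wells lacking MMP-2 for full effect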); conditions: recombinant MMP-2, FRET substrate fluorescence, 60 min; at 16.6 µM
# 72 kDa type IV collagenase (Homo sapiens), sequence (P08253 whole entry, looked up): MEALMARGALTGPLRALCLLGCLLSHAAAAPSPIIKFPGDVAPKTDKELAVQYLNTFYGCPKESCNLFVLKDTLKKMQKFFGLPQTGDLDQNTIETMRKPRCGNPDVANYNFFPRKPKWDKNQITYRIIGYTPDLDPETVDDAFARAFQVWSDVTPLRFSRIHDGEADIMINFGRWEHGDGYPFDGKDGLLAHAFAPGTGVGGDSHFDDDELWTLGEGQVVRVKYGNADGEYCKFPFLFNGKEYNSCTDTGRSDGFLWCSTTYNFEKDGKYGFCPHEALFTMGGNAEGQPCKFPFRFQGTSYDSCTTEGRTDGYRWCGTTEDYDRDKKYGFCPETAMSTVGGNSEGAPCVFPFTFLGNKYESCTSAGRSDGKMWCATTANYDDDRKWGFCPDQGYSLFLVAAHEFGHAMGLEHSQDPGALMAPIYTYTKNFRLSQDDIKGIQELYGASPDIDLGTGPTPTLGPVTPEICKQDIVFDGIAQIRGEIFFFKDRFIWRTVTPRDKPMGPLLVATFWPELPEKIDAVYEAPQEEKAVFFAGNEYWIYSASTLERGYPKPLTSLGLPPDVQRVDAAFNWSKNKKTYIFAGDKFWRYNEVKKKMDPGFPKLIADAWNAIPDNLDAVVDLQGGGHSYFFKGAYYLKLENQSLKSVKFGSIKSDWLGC
# [12] = molecular target: Prothrombin (Bos taurus) (UniProt P00735); experiment: bovine thrombin inhibition counter-screen, confirmation, counter-screen for CSN deneddylation inhibitor project, biochemical, fluorescence polarization, single concentration (AID 720656;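 active means inhibition at or above a set limit, with a fluorescence interference ratio between 0.5 and a set maximum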); conditions: bovine thrombin cleavage of Ub4-pepOG, at 16.6 µM, stronger effect = higher value
# Prothrombin (Bos taurus), sequence (P00735 whole entry, looked up): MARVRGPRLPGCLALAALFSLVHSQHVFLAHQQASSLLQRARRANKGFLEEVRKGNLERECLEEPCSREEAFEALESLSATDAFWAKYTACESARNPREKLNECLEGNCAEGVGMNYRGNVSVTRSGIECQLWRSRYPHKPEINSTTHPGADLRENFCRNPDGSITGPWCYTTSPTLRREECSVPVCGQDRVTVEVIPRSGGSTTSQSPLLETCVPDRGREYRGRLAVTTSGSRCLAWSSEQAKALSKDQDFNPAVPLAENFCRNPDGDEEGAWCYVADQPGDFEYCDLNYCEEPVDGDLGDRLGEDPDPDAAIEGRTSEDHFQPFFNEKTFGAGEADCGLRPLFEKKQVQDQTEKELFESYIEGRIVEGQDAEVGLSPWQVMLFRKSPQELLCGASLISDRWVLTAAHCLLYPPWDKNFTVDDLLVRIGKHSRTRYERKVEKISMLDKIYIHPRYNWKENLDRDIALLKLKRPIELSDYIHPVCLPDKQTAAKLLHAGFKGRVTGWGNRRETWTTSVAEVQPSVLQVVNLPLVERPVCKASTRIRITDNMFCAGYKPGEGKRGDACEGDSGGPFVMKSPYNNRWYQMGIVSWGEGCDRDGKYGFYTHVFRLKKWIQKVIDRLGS
# [13] = inhibitors of PAF-induced NF-kB signaling, retest, confirmation, cell-based, GFP fluorescence, single concentration (AID 602472; in the data active means inhibition above about 40%;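 further: stimulus PAF is a Pseudomonas aeruginosa filtrate and not platelet activating factor; plate controls were DMSO wells with stimulus for no effect and unstimulated DMSO wells for full effect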); conditions: KKLEB CF airway cells, overnight, at 5 µM, stronger effect = higher value
# [14] = inhibitors of PAF-induced NFkB signaling in CF airway cells, dose response, cell-based, uHTS hits, panel, cytotoxicity readout (AID 624344); conditions: CF bronchial epithelial cells, PAF-induced NFkB reporter inhibition, with PAF, run 1; at 79 µM (top of the series) unless noted
# [15] = as above; conditions: CF bronchial epithelial cells, PAF-induced NFkB reporter inhibition, with PAF, run 2; at 79 µM (top of the series) unless noted
# [16] = molecular target: Sentrin-specific protease 8 (Homo sapiens) (UniProt Q96LD8); experiment: SENP8 protease inhibitors, retest, confirmation, biochemical, luminescence, single concentration (AID 488912;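 active means mean inhibition across replicates above about 50%, limit read from the data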); conditions: Recombinant SENP8, Z-RLRGG-aminoluciferin luminescence, 60 min; at 12.5 µM; stronger effect = higher value
# Sentrin-specific protease 8 (Homo sapiens), sequence (Q96LD8 whole entry, looked up): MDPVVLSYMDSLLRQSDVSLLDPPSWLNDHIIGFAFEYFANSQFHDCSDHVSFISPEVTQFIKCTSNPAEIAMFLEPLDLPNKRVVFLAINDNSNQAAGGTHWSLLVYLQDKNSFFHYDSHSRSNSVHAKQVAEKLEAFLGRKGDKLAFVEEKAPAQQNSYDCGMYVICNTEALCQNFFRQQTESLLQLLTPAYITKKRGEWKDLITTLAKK
# [17] = molecular target: Sentrin-specific protease 6 (Homo sapiens) (UniProt Q9GZR1); experiment: SENP6 protease inhibitors, confirmation, biochemical, luminescence, single concentration (AID 488915;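 active means mean inhibition above about 50% in the one-dose retest, limit read from the data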); conditions: recombinant SENP6, Z-RLRGG-aminoluciferin luminescence; at 12.5 µM; stronger effect = higher value
# Sentrin-specific protease 6 (Homo sapiens), sequence (Q9GZR1 628-1112 limits assumed): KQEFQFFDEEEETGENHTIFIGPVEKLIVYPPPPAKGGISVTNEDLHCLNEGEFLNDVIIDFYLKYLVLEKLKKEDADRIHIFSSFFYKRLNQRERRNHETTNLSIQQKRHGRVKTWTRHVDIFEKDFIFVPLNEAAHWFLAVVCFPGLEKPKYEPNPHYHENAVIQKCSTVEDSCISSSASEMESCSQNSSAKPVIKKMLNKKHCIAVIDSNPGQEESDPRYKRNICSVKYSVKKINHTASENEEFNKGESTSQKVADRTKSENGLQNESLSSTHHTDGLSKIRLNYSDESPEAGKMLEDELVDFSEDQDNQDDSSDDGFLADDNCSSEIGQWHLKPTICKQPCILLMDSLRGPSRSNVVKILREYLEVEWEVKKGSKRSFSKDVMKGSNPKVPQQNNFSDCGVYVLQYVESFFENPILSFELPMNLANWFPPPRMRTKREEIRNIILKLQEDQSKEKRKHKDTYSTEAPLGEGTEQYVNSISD
# [18] = molecular target: Sentrin-specific protease 7 (Homo sapiens) (UniProt Q9BQF6); experiment: SENP7 protease inhibitors, retest, confirmation, biochemical, luminescence, single concentration (AID 488917;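 active means mean inhibition above about 50% in the one-dose retest, limit read from the data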); conditions: recombinant SENP7, Z-RLRGG-aminoluciferin luminescence, 40 min; at 12.5 µM; stronger effect = higher value
# Sentrin-specific protease 7 (Homo sapiens), sequence (Q9BQF6 706-1050 limits assumed): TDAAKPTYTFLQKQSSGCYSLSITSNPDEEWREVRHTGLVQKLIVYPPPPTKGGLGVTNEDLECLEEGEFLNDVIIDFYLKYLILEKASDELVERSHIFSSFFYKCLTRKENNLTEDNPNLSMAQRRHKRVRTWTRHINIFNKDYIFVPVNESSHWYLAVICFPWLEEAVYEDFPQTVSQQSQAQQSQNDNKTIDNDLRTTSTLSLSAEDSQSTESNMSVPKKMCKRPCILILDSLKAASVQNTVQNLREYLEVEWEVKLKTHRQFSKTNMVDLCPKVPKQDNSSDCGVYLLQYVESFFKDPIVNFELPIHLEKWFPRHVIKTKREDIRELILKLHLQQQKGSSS
# [19] = molecular target: Caspase-3 (Homo sapiens) (UniProt P42574); experiment: caspase-3 protease inhibitors, confirmation, selectivity assay for SENP inhibitor project, biochemical, single concentration (AID 488918;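 active means mean inhibition above about 50%, limit read from the data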;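 further: plate controls were enzyme with DMSO for no effect and wells without caspase-3 for full effect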); conditions: purified caspase-3, Z-DEVD-aminoluciferin luminescence, 60 min; at 12.5 µM; stronger effect = higher value
# Caspase-3 (Homo sapiens), sequence (P42574 28-227 limits assumed): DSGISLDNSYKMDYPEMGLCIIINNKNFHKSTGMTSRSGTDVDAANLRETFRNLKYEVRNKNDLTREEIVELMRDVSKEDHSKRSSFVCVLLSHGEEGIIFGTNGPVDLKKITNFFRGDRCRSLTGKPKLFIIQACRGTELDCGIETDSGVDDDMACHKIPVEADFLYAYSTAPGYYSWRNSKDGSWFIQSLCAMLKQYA
# [20] = luciferase luminescence interference by compounds, confirmation, artefact control for SENP inhibitor project, biochemical, single concentration, SENP8 reaction pre-completed (AID 488919;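 active means mean inhibition above about 50% when retested at one dose, limit read from the data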;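 further: plate controls were DMSO wells with completed reaction for no effect and substrate without enzyme for full effect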); conditions: Pre-incubated SENP8/Z-RLRGG-aminoluciferin, at 12.5 µM, stronger effect = higher value
# [21] = molecular target: PEG-3 (UniProt Q6IN02); experiment: Peg3 promoter luciferase inhibitors, potency, dose response, cell-based, HeLa, CREF/GAPDH counter-screen panel (AID 624167); conditions: CREF/GAPDH counter-screens; HeLa PEG-Prom luciferase reporter, overnight, run 1, dose range 1, at 100 µM (top of the series) unless noted
# PEG-3, sequence (Q6IN02 whole entry, looked up): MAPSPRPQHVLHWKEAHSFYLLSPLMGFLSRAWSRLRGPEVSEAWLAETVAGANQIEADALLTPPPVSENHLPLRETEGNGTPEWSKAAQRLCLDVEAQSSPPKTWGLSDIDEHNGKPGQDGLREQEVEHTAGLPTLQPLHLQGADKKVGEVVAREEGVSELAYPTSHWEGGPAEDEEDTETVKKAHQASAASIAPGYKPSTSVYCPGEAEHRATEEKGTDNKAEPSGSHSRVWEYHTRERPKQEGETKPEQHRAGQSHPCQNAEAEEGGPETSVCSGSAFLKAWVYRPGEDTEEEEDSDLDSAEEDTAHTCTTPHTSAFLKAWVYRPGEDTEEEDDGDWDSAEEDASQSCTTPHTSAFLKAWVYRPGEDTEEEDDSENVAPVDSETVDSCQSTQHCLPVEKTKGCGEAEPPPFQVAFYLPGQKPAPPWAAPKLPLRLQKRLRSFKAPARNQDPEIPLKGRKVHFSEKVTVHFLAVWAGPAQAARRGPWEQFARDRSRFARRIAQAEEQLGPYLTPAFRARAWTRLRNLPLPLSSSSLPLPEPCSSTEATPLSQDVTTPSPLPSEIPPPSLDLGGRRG
# [22] = molecular target: PEG-3 (UniProt Q6IN02); experiment: as above; conditions: CREF/GAPDH counter-screens; HeLa PEG-Prom luciferase reporter, overnight, run 2, dose range 1, at 100 µM (top of the series) unless noted
# [23] = tested on: Rat fibroblasts (CREF); experiment: as above; conditions: CREF/GAPDH counter-screens; run 1, dose range 1, at 100 µM (top of the series)
# [24] = tested on: Rat fibroblasts (CREF); experiment: as above; conditions: CREF/GAPDH counter-screens; run 2, dose range 1, at 100 µM (top of the series)
smiles,measurement,setting,value
C=C(C)C(=O)O[C@H]1C/C(C)=C\C(=O)/C=C(\C)[C@H](O)[C@@H]2OC(=O)C(=C)[C@@H]21,inhibition,[1],34.6% (inactive)
same,inhibition,[2],103% (active)
same,inhibition,[3],61.8% (active)
same,inhibition,[4],108% (active)
COC(=O)Cc1[nH]n(-c2nc3ccccc3s2)c(=O)c1C(C)=Nc1ccc(OC)cc1,inhibition,[1],79.2% (active)
same,inhibition,[5],26.2% (active)
same,inhibition,[6],86.3% (active)
same,inhibition,[3],82.3% (active)
same,inhibition,[4],92.7% (active)
same,activity,[7],47%
same,activity,[8],40.9%
Cc1cccc(C)c1NC(=O)C(Cl)C(=O)c1ccccc1 (stereo unspecified),activation,[9],85.6% (active)
COc1ccc(OC)c(Nc2nc(-c3ccc(O)c(O)c3)cs2)c1,activation,[9],187% (active)
CC[n+]1cc(C)ccc1/C=C/c1ccc(N(C)C)cc1,inhibition,[1],46% (inactive)
same,inhibition,[10],56.8% (active)
same,inhibition,[11],-78.8% (active)
same,inhibition,[12],63.1% (active)
CN(C)CCCn1c(SCc2ccc(Cl)cc2)nnc1-c1ccncc1,activation,[9],-0.025% (inactive)
Cc1ccc(Cc2cnc(NC(=O)/C(C#N)=C/c3ccc(-c4cccc([N+](=O)[O-])c4)o3)s2)cc1,activation,[9],61.4% (active)
Cc1cccc(Nc2nc3c(S(=O)(=O)c4ccccc4)nnn3c3ccccc23)c1C,activation,[9],128% (active)
CCN1/C(=C\c2ccc3ccccc3[n+]2CC)Sc2cc(C)ccc21,inhibition,[1],67.4% (active)
same,inhibition,[5],25% (active)
same,inhibition,[10],24% (inactive)
same,inhibition,[11],-3.14% (inactive)
same,inhibition,[12],43.3% (inactive)
CC1CC2=C(CC1/C=N/NC(N)=S)C(C)(C)CCC2 (stereo unspecified),activation,[9],29.4% (inactive)
Nc1ccccc1SC(C[N+](=O)[O-])c1ccccc1 (stereo unspecified),activation,[9],-9.65% (inactive)
NC(=O)c1c(NC(=O)c2ccccc2)sc2c1CCCC2,inhibition,[1],-110% (inactive)
same,activity,[7],51.6%
same,activity,[8],58%
COc1ccccc1-n1nnnc1S(=O)(=O)Cc1ccc(Cl)cc1,inhibition,[1],26.5% (inactive)
same,inhibition,[2],103% (active)
same,inhibition,[13],99.1% (active)
same,inhibition,[3],70.5% (active)
same,inhibition,[4],102% (active)
same,inhibition,[14],110%
same,inhibition,[15],104%
Fc1ccccc1/C=N/Nc1cc(N2CCCCC2)ncn1,inhibition,[1],-109% (inactive)
same,inhibition,[16],17.6% (inactive)
same,inhibition,[17],16.9% (inactive)
same,inhibition,[18],16.6% (inactive)
same,inhibition,[19],25.2% (inactive)
same,inhibition,[20],6.6% (inactive)
O=c1oc2ccccc2cc1-c1cn(-c2ccccc2)c(=S)[nH]1,inhibition,[1],80.8% (active)
same,inhibition,[16],39.3% (inactive)
same,inhibition,[17],47.9% (inactive)
same,inhibition,[18],81.7% (active)
same,inhibition,[19],81.8% (active)
same,inhibition,[20],19.1% (inactive)
same,inhibition,[2],92% (active)
CCOc1ccc(N2C(=O)CC(N(O)c3ccccc3)C2=O)cc1 (stereo unspecified),activation,[9],186% (active)
Clc1cccc(Cl)c1OCCOCCNCc1ccccc1,inhibition,[1],86.6% (active)
same,inhibition,[5],33% (active)
O=C(Nc1nc2ccccc2s1)c1ccc2c(c1)OCO2,inhibition,[1],-106% (inactive)
same,inhibition,[16],66% (active)
same,inhibition,[17],95.1% (active)
same,inhibition,[18],97.4% (active)
same,inhibition,[19],84.8% (active)
same,inhibition,[20],18.6% (inactive)
same,activity,[7],78.8%
same,activity,[8],76.8%
Cc1ccc(O)c(NC(=O)c2cc(-c3ccco3)on2)c1,inhibition,[1],52.2% (active)
same,inhibition,[16],30.6% (inactive)
same,inhibition,[17],36.5% (inactive)
same,inhibition,[18],81.1% (active)
same,inhibition,[19],44.4% (inactive)
same,inhibition,[20],14.4% (inactive)
Cc1cccc(/C(N)=N/OC(=O)c2ccccc2Cl)c1,inhibition,[1],-97.8% (inactive)
same,inhibition,[16],97.7% (active)
same,inhibition,[17],98.9% (active)
same,inhibition,[18],102% (active)
same,inhibition,[19],97.2% (active)
same,inhibition,[20],96.8% (active)
same,activity,[7],77.6%
same,activity,[8],84.8%
CCOC(=O)/C=c1\s/c(=C\c2ccc(C#N)cc2)c(=O)n1CC(=O)Nc1cccc(C)c1C,activation,[9],1.05% (inactive)
O=C(Nc1ccccc1)Nc1nc2ccccc2s1,inhibition,[1],-117% (inactive)
same,inhibition,[16],17.8% (inactive)
same,inhibition,[17],29% (inactive)
same,inhibition,[18],25.6% (inactive)
same,inhibition,[19],44.9% (inactive)
same,inhibition,[20],22.6% (inactive)
O=C(NCCc1ccc(Cl)cc1)c1cccc(N2CCCC2=O)c1,activation,[9],1.95% (inactive)
COc1ccc2cc1Oc1ccc(cc1)C[C@H]1c3cc(c(OC)cc3CCN1C)Oc1c(O)c(OC)cc3c1[C@H](C2)N(C)CC3,inhibition,[1],16.9% (inactive)
same,inhibition,[2],104% (active)
OCCCNc1nccc(-c2cc(Nc3cccc(Cl)c3)ncn2)n1,inhibition,[1],97% (active)
same,inhibition,[2],102% (active)
same,inhibition,[6],97.6% (active)
same,inhibition,[21],94%
same,inhibition,[22],97.4%
same,inhibition,[23],14.7%
same,inhibition,[24],62.3%
CC(C)(C)c1ccc(Oc2ccc(N)cc2)cc1,inhibition,[1],11.6% (inactive)
same,inhibition,[6],86.3% (active)
same,inhibition,[21],99.3%
same,inhibition,[22],99.2%
same,inhibition,[23],60.1%
same,inhibition,[24],83.1%
Cn1ccc(=Nc2ccc(NC(=O)c3ccc(N=c4ccn(C)c5ccc([N+](=O)[O-])cc45)cc3)cc2)cc1,inhibition,[1],-15.3% (inactive)
same,inhibition,[11],61.8% (active)
same,inhibition,[12],-10.3% (inactive)
